# Assay results as given in PubChem BioAssay.
# For part of these data: Results with a measured potency or affinity are listed apart. Activity calls are given as the source filed them.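 Rule for the calls, unless noted: active = dose curve with midpoint inside tested range, moderate steepness, plateau gap beyond fit error, low compound glow and bead-link interference; inactive = the rest.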
# Experiments:
# [1] = biological target: Cell division control protein 42 homolog (Homo sapiens) (UniProt P60953); assay: activated mutant Cdc42 GTP-binding inhibitors, dose response, biochemical, multiplex bead flow cytometry, Bodipy-FL-GTP (AID 1333;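 active = fitted half-maximal concentration within the tested dose range, moderate curve steepness, a statistically real signal drop, and little compound fluorescence or tag-binding interference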)
# [2] = biological target: Cell division control protein 42 homolog (Homo sapiens) (UniProt P60953); assay: wildtype Cdc42 GTP-binding inhibitors, dose response, biochemical, multiplex bead flow cytometry, Bodipy-FL-GTP (AID 1334;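 active = fitted half-maximal concentration within the tested range, moderate curve steepness, significant signal drop, and little compound fluorescence or bead-linkage interference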); settings: bead-based flow cytometry, Bodipy-FL-GTP binding to GST-Cdc42; at 100 µM (top of the series) unless noted
# [3] = biological target: GTPase HRas (Homo sapiens) (UniProt P01112); assay: inhibitors of GTP binding to wildtype Ras, dose response, biochemical, multiplex bead flow cytometry (AID 1335;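 active = fitted half-maximal concentration within 10 nM to 100 µM, steepness 0.5 to 2, significant signal drop, low assay interference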); settings: bead-based flow cytometry, Bodipy-GTP binding to GST-Ras; at 100 µM (top of the series) unless noted
# [4] = system: Ras-related protein Rab-7a (dog), GTP binding; assay: Rab7 GTP binding inhibitors, potency, dose response, biochemical, wildtype, multiplex bead flow cytometry (AID 1336; call rule not given here)
# [5] = biological target: Ras-related C3 botulinum toxin substrate 1 (Homo sapiens) (UniProt P63000); assay: wildtype Rac1 GTP binding inhibitors, dose response, biochemical, multiplex bead flow cytometry (AID 1340); settings: GST-Rac1 beads, Bodipy-FL-GTP binding; at 100 µM (top of the series) unless noted
# [6] = biological target: GTPase HRas (Homo sapiens) (UniProt P01112); assay: activated Ras mutant GTP binding inhibitors, dose response, biochemical, multiplex bead flow cytometry (AID 1341;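 active = dose-response curve with midpoint inside the tested range, moderate steepness, significant amplitude and little compound fluorescence or bead-attachment interference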;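 note: GST-tagged constitutively activated Ras mutant immobilized on beads and multiplexed with other GTPases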)
# Sequence of Cell division control protein 42 homolog (Homo sapiens) (P60953 whole entry, looked up): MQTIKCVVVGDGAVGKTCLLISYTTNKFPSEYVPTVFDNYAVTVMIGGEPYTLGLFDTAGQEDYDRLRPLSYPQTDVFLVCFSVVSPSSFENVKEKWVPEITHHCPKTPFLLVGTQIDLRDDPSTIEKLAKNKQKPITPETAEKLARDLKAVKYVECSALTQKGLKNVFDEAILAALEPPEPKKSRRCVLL
# Sequence of GTPase HRas (Homo sapiens) (P01112 whole entry, looked up): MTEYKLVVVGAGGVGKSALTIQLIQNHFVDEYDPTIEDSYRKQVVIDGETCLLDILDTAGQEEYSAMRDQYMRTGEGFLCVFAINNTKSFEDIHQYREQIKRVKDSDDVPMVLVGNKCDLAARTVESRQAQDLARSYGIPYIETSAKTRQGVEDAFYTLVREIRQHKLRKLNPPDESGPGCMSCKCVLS
SMILES,outcome [1],"fluorescence, percent of control (lower = inhibition) [2]","GTP binding, percent of control [3]",outcome [4],"GTP binding signal, raw median fluorescence (lower = inhibition) (MCF (arbitrary fluorescence units)) [5]",outcome [6]
O=C(OCCN1CCCCC1)c1cc2ccccc2o1,inactive,34.8%,79.9%,inactive,271,inactive
COc1ccc2c(C(=O)O)cn(CCOc3ccccc3C)c2c1,inactive,64.6%,214%,inactive,59.2,inactive
COc1ccccc1OCCn1cc(C(=O)O)c2c(Cl)cccc21,inactive,48.6%,191%,inactive,52,inactive
Oc1c(C(c2ccccn2)N2CCOCC2)ccc2cccnc12 (stereo not given),inactive,55.1%,70.9%,inactive,0,inactive
COc1cccc(NC(=O)NCCCN2CCN(c3ccc(F)cc3)CC2)c1,inactive,40.4%,84.6%,inactive,255,inactive
COc1ccc2c(C)nc(N/C(N)=N/S(=O)(=O)c3ccc(C)cc3)nc2c1,inactive,38.9%,87.9%,inactive,272,inactive
O=C(C#Cc1ccccc1F)c1ccc([N+](=O)[O-])cc1,inactive,49.8%,179%,inactive,104,inactive
Cc1ccc(-c2cn3cccc(C)c3n2)cc1,inactive,35.6%,86%,inactive,167,inactive
COc1cc(NS(=O)(=O)c2ccc(Nc3nc(-c4ccccc4)cs3)cc2)nc(OC)n1,inactive,40.7%,53.3%,inactive,138,inactive
COc1ccc(CC(C)N2CCN(Cc3ccccc3)CC2)c(OC)c1 (stereo not given),inactive,38.1%,85.3%,inactive,272,inactive
O=C(Nc1cccc(-c2nc3ncccc3o2)c1)c1sc2ccccc2c1Cl,inactive,88.9%,340%,inactive,343,inactive
Cc1nc2ccc(-c3nc4ccc(N)cc4[nH]3)cc2[nH]1,inactive,35.3%,79.9%,inactive,210,inactive
O=S1(=O)N=C(N(CCO)/N=C/c2ccncc2)c2ccccc21,inactive,24.1%,52.3%,inactive,114,inactive
Cc1ccc(OCCn2cnc3cc([N+](=O)[O-])ccc3c2=O)cc1,inactive,38.1%,85.1%,inactive,190,inactive
O=C(Nc1cccc(Cl)c1)Nc1ccnc(-c2cccnc2)n1,inactive,33.8%,72.8%,inactive,155,inactive
Cn1c(O)c(C2=c3ccccc3=NC2=O)[nH]c1=S,inactive,37.9%,83.1%,inactive,214,inactive
N=c1oc2ccc3ccccc3c2cc1-c1nc(-c2ccccc2)cs1,inactive,32.3%,75%,inactive,209,inactive
COc1cc2[nH]c(=S)nc(Nc3ccc(NC(C)=O)cc3)c2cc1OC,inactive,23.4%,52.2%,inactive,118,inactive
Nc1[nH]nc2ncc3cc4ccccc4nc3c12,inactive,34.1%,71.9%,inactive,153,inactive
Cc1ccc(C(C)C)c(OCc2ccccc2C(=O)O)c1,inactive,73.5%,87%,inactive,48.6,inactive

SMILES,outcome [1],"fluorescence, percent of control (lower = inhibition) [2]","GTP binding, percent of control [3]",outcome [4],"GTP binding signal, raw median fluorescence (lower = inhibition) (MCF (arbitrary fluorescence units)) [5]",outcome [6]
CCOC(=O)/C=C1\SCC(=O)N1CCOc1cccc(Br)c1,inactive,94.9%,164%,inactive,185,inactive
COc1cccc(-c2cc(C(F)(F)F)c(C#N)c(=O)[nH]2)c1,inactive,30%,75.7%,inactive,230,inactive
CCOc1ccc2ccccc2c1/C=N/n1cncn1,inactive,86.7%,156%,inactive,179,inactive
CC(=O)N1C(=O)/C(=C2\SC(=S)N(NC(=O)c3ccc(O)cc3)C2=O)c2ccccc21,inactive,31.6%,70.8%,inactive,155,inactive
CCCC(=O)c1ccc(N2CCOCC2)c(F)c1,inactive,48.4%,65.7%,inactive,212,inactive
CCc1ccccc1NC(=O)N1C2CCCC1CC(NC(C)=O)C2 (stereo not given),inactive,102%,152%,inactive,191,inactive
COc1cc2[nH]c(=S)nc(NCC3CCCO3)c2cc1OC (stereo not given),inactive,59.4%,152%,inactive,177,inactive
O=c1c2ccc([N+](=O)[O-])cc2ncn1Cc1ccccc1C(F)(F)F,inactive,34.8%,72.7%,inactive,141,inactive
Cc1sc2nc3c4ccccc4c(NCc4ccco4)nn3c(=O)c2c1C,inactive,94%,104%,inactive,123,inactive
CSc1nc(Cc2ccccc2)cc(=O)[nH]1,inactive,36.3%,80.4%,inactive,273,inactive
Cc1ccc(-c2csc3nc4c5ccccc5c(NCCCN(C)C)nn4c(=O)c23)cc1,inactive,61.7%,96.5%,inactive,192,inactive
COc1ccc(C2=Nn3c(nnc3-c3ccco3)SC2)cc1OC,inactive,69.9%,137%,inactive,146,inactive
O=C(O)c1cccc(-n2cccc2/C=C2/NC(=O)N(c3ccc(Cl)cc3)C2=O)c1,inactive,22.7%,64.3%,inactive,213,inactive
O=C(c1nn2c(C(F)(F)F)cc(-c3ccc(F)cc3)nc2c1Cl)N1CCOCC1,inactive,48.9%,62.6%,inactive,189,inactive
Cc1cccc(CCNc2ncccc2C(=O)O)c1,inactive,122%,337%,inactive,101,inactive
Cc1ccc(/C(N)=N/OC(=O)CCC2CCCCC2)cc1,inactive,80.5%,154%,inactive,180,inactive
Cc1ccc(Nc2nc(N)c(C#N)c(CC#N)c2C#N)cc1,inactive,36.6%,85.9%,inactive,224,inactive
COc1ccc(OCc2c(C)cccc2C)c(C(=O)O)c1,inactive,58.3%,203%,inactive,55,inactive
N=C1/C(=C\c2ccc(SCc3ccco3)o2)C(=O)N=C2SC=NN12,inactive,64.2%,108%,inactive,112,inactive
Cc1nn(Cc2ccccc2)c(C)c1NC(=O)CSc1nc2c(c(C(F)(F)F)n1)CCc1ccccc1-2,inactive,33.3%,73.5%,inactive,175,inactive

SMILES,outcome [1],"fluorescence, percent of control (lower = inhibition) [2]","GTP binding, percent of control [3]",outcome [4],"GTP binding signal, raw median fluorescence (lower = inhibition) (MCF (arbitrary fluorescence units)) [5]",outcome [6]
O=C1NC(=S)N/C1=C/c1cc([N+](=O)[O-])ccc1O,inactive,60.7%,157% [at 33.3 µM],inactive,185 [at 33.3 µM],inactive
COc1ccccc1Nc1nc(-c2c(C)nc3ncccn23)cs1,inactive,26.5%,57.6%,inactive,117,inactive
O=c1c2c(-c3ccccc3)csc2nc2c3ccccc3c(NCCN3CCOCC3)nn12,inactive,32.1%,66.4%,inactive,168,inactive
C/C(=N\NC(=O)c1ccc(Cl)c(S(=O)(=O)Nc2ccccc2Cl)c1)c1ccncc1,inactive,38.1%,54%,inactive,92,inactive
CCCNC(=O)C(=O)NCc1ccccn1,inactive,41.2%,91.1%,inactive,323,inactive
COc1cc(/C=N/NC(=O)CCN2CCN(c3ccccc3)CC2)cc(OC)c1OC,inactive,34.6%,77.3%,inactive,236,inactive
O=C(O)Cn1cc(C(=O)C2CCCCC2)c2ccccc21,inactive,59.5%,88.6%,inactive,32,inactive
N#C/C(=C/c1ccc(N2CCCCCC2)o1)c1ccc(Cl)cc1,inactive,127%,205%,inactive,210,inactive
Cc1ccc(C(C)C)c(OCCSc2nc3ccccc3n2CC(=O)O)c1,inactive,56.7%,86.4%,inactive,32.1,inactive
O=C(OC(C(=O)NCc1cccs1)c1ccccn1)c1cccs1 (stereo not given),inactive,83.4%,162%,inactive,175,inactive
CCN1/C(=C\C=C2\C(=O)N(c3ccccc3)C(=S)N2C)Sc2ccccc21,inactive,35.1%,73.9%,inactive,189,inactive
Nc1c(S(=O)(=O)c2ccccc2)c2nc3ccccc3nc2n1C1CC1,inactive,33.3%,80%,inactive,196,inactive
O=C(CN1C(=O)C2C3c4ccccc4C(c4ccccc43)C2C1=O)Nc1cccc(C(=O)O)c1 (stereo not given),inactive,46.1%,58.8%,inactive,165,inactive
OC(c1ccc(OCc2ccccc2)cc1)c1nnc(-c2ccccc2)o1 (stereo not given),inactive,92.3%,177%,inactive,173,inactive
CCN1C(=O)/C(=C/C=C2/Sc3ccc4ccccc4c3N2CCO)SC1=S,inactive,27.6%,59.2%,inactive,179,inactive
CCNC(=S)N(Cc1cccs1)Cc1cc2cc(OCC)ccc2[nH]c1=O,inactive,45%,66%,inactive,0,inactive
CN1/C(=C\C=C(/C#N)C(=O)Nc2ccc(Cl)cc2)C(C)(C)c2ccccc21,inactive,76.8%,80%,inactive,226,inactive
Nc1nc(N)c2sc3nc4c(cc3c2n1)CCC4,inactive,89.1%,126%,inactive,136,inactive
O=C(O)C1=C[C@H](c2ccc(C(F)(F)F)cc2)C[C@H](OCc2ccc(CO)cc2)O1,inactive,30.2%,87.2%,inactive,246,inactive
O=C(CSc1ccc2nnc(-c3ccccn3)n2n1)Nc1ccc2c(c1)OCO2,inactive,39.5%,53.4%,inactive,120,inactive
